About 83,000 compounds went through this panel and 20% of them were active in at least one assay; those are over-represented in the sample as a whole.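 Percent growth is the endpoint: 0 to 100 indicates growth inhibition (40 means 60% inhibition), 0 means no net growth, and negative values indicate cell death.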 Unmarked numbers belong to inactive results. Activity calls are given as the source filed them. Rule for the calls: active = growth percent below 10; inactive = the rest.

Holding throughout (test): NCI-60 one-dose screen, 48 h (100 = growth as untreated, 0 = no growth, -100 = all killed)
The subject of assay [1] is NCI-H23 lung. The following applies: 10 µM unless noted.
The test system of assay [2] is NCI-H322M lung. The following applies: 10 µM unless noted.
For assay [3], the system named is HOP-62 NSCLC. As to conditions: 10 µM unless noted.
In assay [4] the test system is NCI-H522 lung. The following applies: 10 µM.
For assay [5], the system named is A549/ATCC NSCLC. The following applies: 10 µM unless noted.
In assay [6] the test system is 786-0 renal. As to conditions: 10 µM unless noted.
In assay [7] the test system is COLO 205 colon. As to conditions: 10 µM unless noted.
The subject of assay [8] is NCI-H460 lung. The following applies: 10 µM unless noted.
Assay [9] deals with HOP-92 NSCLC. The following applies: 10 µM unless noted.
Assay [10] deals with NCI-H226 lung. The following applies: 10 µM.

On to `Cc1c(NCC(=O)Nc2nc3ccccc3[nH]2)c(=O)n(-c2ccccc2)n1C`, for which the growth in assay [1] was 94.9%; in [2], 105%; in [3], 107%; in [4], 100%; in assay [5], 97%; in [6], 104%. In assay [7], the growth was 110%.
On to `CCOc1ccc(-c2cnnn2-c2nonc2-n2cccc2)cc1`, for which the growth in [1] is 17.3%; in [3], 31.6%; in assay [8], 10.2%; in assay [9], 25.4%; in [4], -55.9% (active); in assay [5], 17.2%. In addition, the growth was 37.3% in assay [6] and -75.2% (active) in [7].
As for `CCOC(=O)c1cn2c3c(cc(F)cc3c1=O)C(CC)c1ccccc1C2` (configuration not stated), the growth in [1] was 103%; in [2] it was 87.1%; in assay [8], 101%; in assay [4] it was 78.7%; in assay [5] it was 87.2%; in assay [6], 93.2%. Further, in [7], the growth is 105%.
Turning to `COc1cccc(Nc2nc(NCCO)c3ccccc3n2)c1`, the growth in assay [1] is 85.8%; in assay [2], 86.4%; in assay [3], 93.1%; in assay [4], 70.8%; in assay [5], 68.3%; in assay [6] it was 86%. Besides, in [7], the growth was 108%.
Regarding `FC(F)(F)c1ccc2c(c1)n1cnnc1c1nncn21`, the growth in assay [1] is 103%; in assay [3] it was 113%; in assay [8], 110%; in assay [9], 88.7%; in assay [4], 97.1%; in assay [6], 101%. Moreover, the growth in assay [7] was 111%.
As to `c1ccc2c(c1)oc1cc3c(cc12)nnc1cccn13`, the growth in [10] was 98.5%; in assay [2], 90.9%; in assay [3] it was 116%; in assay [8], 112%; in [9], 120%; in [4], 96.7%. The growth in assay [5] is 97.1%; in [6], 121%.
As for `COc1ccc2nc(-n3nc(C)cc3C)c(-n3nc(C)cc3C)nc2c1`, the growth in [1] is 97.1%; in assay [3], 105%; in assay [8], 108%; in [4], 100%; in [5] it was 115%; in assay [6], 105%. In addition, in assay [7], the growth was 113%.
As to `COc1ccc(/C=C(\C#N)c2cc3ccccc3n2C)cc1`, the growth in [1] is 39.4%; in [2], 48.3%; in [8] it was 6.08% (active); in assay [9] it was 76.5%; in assay [5] it was 27.2%; in assay [6], 32.9%. The growth in assay [7] was -17.8% (active).
As to `Cc1nn2c(-c3nc4ccc(Cl)cc4[nH]3)c(-c3ccc(F)cc3)nc2s1`, the growth in [1] was 98.2%; in [3], 115%; in assay [8], 97.5%; in assay [9], 91%; in [4] it was 99.9%; in [5], 80.1%. The results for the growth in [6] and in [7] were 93.8% and 108%, respectively.
With `Cc1cc(O)cc2c1[C@H]1CC[C@]3(C)[C@@H](O)CC[C@H]3[C@@H]1C=C2`, the growth is 90.5% in [1]; 74.5% in [3]; 104% in assay [8]; 105% in assay [9]; 43.2% in [4]; 86.9% in assay [5]. Further, the results for the growth in [6] and in assay [7] were 99.5% and 108%, respectively.
For the compound `COc1ccc(-c2nc3sccn3c2/C=C/C(=O)c2cc(OC)c(OC)c(OC)c2)cc1OC`, the growth in [10] is 64.9%; in assay [2] it was 57.9%; in assay [3] it was 36.9%; in [8] it was 6.91% (active); in [9], 0.346% (active); in [4], 15.3%. Moreover, the growth is 54.4% in assay [5], 27.7% in [6] and 29.6% in assay [7].
With `Clc1ccc(C2=Nc3cccc4cccc(c34)N2)cc1Cl`, the growth in assay [1] is 76.9%; in assay [2], 103%; in [8], 100%; in assay [9], 92.9%; in assay [4], 62%; in assay [5], 99.6%. For the same compound, the growth in assay [6] was 111%; in assay [7], 100%.
On to `Cc1nc(NN)c([N+](=O)[O-])c(NN)n1`, for which the growth in assay [10] is 106%; in [2], 110%; in assay [3] it was 110%; in assay [8] it was 103%; in assay [9] it was 102%; in assay [4], 108%. The growth is 100% in [5], 104% in assay [6] and 118% in [7].
Turning to `O=C1/C(=C/c2ccc(F)cc2)CN(Cc2cn(CCNc3ccnc4cc(Cl)ccc34)nn2)C/C1=C\c1ccc(F)cc1`, the growth in [10] was -62.3% (active); in assay [2] it was -0.345% (active); in assay [3] it was -55.3% (active); in assay [8], -42.8% (active); in assay [9] it was -50.5% (active); in assay [4], -75.4% (active). In addition, the growth in assay [5] was -31.3% (active); in assay [6], -66.2% (active); in assay [7] it was -53.4% (active).
`Cn1cc(C(=O)NCCC(=N)N)cc1NC(=O)CN=C(N)N`: the growth in assay [10] is 90.7%; in assay [2], 106%; in assay [3], 85.9%; in [8] it was 107%; in [9] it was 89.5%; in assay [4], 87.5%. The growth in assay [5] was 99.2%; in assay [6], 85.4%; in [7], 103%.
Turning to `O=C(CCCCCCC(=O)Nc1ccc2c(c1)/C(=C/c1ccc[nH]1)C(=O)N2)NO`, the growth in assay [10] is 27.6%; in [2], 15.1%; in assay [3], 14%; in assay [8] it was 25.8%; in assay [9], -19.7% (active); in assay [4], 14.8%. For the same compound, the growth is 34.9% in assay [5], 26.2% in assay [6] and -58.6% (active) in [7].
As for `Cc1nc2cc(Nc3nc(NCCO)nc(Nc4ccc(F)cc4)n3)ccc2n1Cc1ccccc1`, the growth is 91.6% in [10]; 98.9% in assay [2]; 94% in [3]; 83.5% in [8]; 49.9% in [9]; 85.6% in assay [4]. For the same compound, the growth in assay [5] was 74.1%; in assay [6], 94.7%; in assay [7] it was 94.5%.
For the compound `COc1cc(/C=C/c2cc(/C=C/c3ccc(O)c(OC)c3)n(-c3ccccc3)n2)ccc1O`, the growth in [10] was -8.19% (active); in assay [2], -3.64% (active); in assay [3] it was -67.7% (active); in assay [8] it was 0.0675% (active); in assay [4] it was -30.2% (active); in [5], 8.4% (active). Further, the growth in [6] is -76.7% (active); in [7] it was -84.1% (active).
Regarding `COc1cccc(C2C3=C(COC3=O)N(CCO)c3cc4c(cc32)CCC4)c1` (configuration not stated), the growth in [10] is 13.4%; in [2], 30.3%; in assay [3] it was 19.2%; in assay [8] it was 1.42% (active); in assay [4], -50.4% (active); in assay [5], 12.1%. Further, the growth was 0.563% (active) in assay [6] and -78.5% (active) in assay [7].
`C[C@@H](Oc1cc(-c2cnn(C3CC4(CCNCC4)C3)c2)cnc1N)c1c(F)ccc(Cl)c1Cl`: the growth in assay [10] was 65.5%; in assay [2], 44.4%; in [3] it was 28.4%; in assay [8] it was -11.7% (active); in assay [9], -18.8% (active); in assay [4], -0.334% (active). The growth is -14.4% (active) in assay [5], -2.08% (active) in assay [6] and -8.9% (active) in assay [7].
As for `O=C1C(Cl)=C(NCCCN2CCOCC2)C(=O)c2ccccc21`, the growth in assay [10] is 107%; in assay [2], 98.5%; in assay [3], 120%; in assay [8], 99.2%; in [9] it was 106%; in assay [4] it was 89.9%. Besides, the growth in assay [5] is 98.8%; in [6], 113%; in [7] it was 86.9%.
In the case of `Clc1ccc2c(N3CCN(c4ccnc(NC5CCCCC5)n4)CC3)ccnc2c1`, the growth in assay [10] was 80.7%; in assay [2], 98.8%; in [3] it was 51.7%; in [8], 32%; in assay [9], 40.6%; in assay [4] it was 71.3%. Besides, the growth was 54.4% in assay [5], 49.4% in assay [6] and -1.41% (active) in assay [7].
In the case of `O=C(COc1ccc(/C=C2\CSc3ccccc3C2=O)cc1)c1ccc(Cl)cc1`, the growth is 97.9% in [10]; 111% in [2]; 94.4% in [3]; 115% in assay [8]; 122% in assay [9]; 99.4% in assay [4]. The figures for the growth in assay [5], in assay [6] and in assay [7] were 101%, 105% and 103%, respectively.
As for `Cc1nc2cc(Nc3nc(NCCN)nc(Nc4ccc(F)cc4)n3)ccc2n1Cc1ccccc1`, the growth in assay [10] is 95.4%; in [2], 99.7%; in assay [3] it was 79.1%; in [8], 82.6%; in assay [9], 48.5%; in [4] it was 85.9%. In addition, the growth in [5] was 83.9%; in assay [6] it was 82.4%; in assay [7], 82%.

The record behind these values is PubChem BioAssay (NCI).
